Columns and labels:
Assay in all cases: DAPPL (digital affinity profiling via proximity ligation, sequencing); 10 mM Tris-HCl pH 7.5, 50 mM NaCl, 1 mM DTT, 4% glycerol, room temperature, 30 min; GST-TFs on glutathione beads, 16-mer random dsDNA library, 0.1% formaldehyde crosslink after washing; high values mean tight binding
[1] = target: T1, FLI1 (Homo sapiens, UniProt Q01543 1-452); conditions: protein: recombinant; tags: N-terminal GST; dsDNA, one strand shown
T1 sequence: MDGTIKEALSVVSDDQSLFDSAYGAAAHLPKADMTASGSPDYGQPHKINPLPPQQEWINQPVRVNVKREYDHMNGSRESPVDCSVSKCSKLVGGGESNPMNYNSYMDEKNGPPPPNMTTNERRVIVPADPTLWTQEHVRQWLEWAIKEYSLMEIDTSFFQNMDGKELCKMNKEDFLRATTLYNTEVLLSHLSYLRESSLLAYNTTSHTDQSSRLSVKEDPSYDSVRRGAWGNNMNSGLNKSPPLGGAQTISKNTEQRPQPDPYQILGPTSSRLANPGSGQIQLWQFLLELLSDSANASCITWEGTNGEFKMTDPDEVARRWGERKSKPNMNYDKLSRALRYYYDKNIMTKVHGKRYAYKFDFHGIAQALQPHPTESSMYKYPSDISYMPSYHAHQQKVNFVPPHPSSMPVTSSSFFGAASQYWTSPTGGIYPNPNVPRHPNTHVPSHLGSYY
Method in brief: (§1)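 Pools of DNA-barcoded human transcription factors, expressed in yeast as GST fusions on glutathione beads and combined with a tag-only sample, were incubated with 200 nmole of a 16-mer random double-stranded DNA library. Incubation took 30 min at room temperature in Tris/NaCl/DTT/glycerol buffer and was followed by washing, 0.1% formaldehyde crosslinking, proximity ligation (BsaI/T4 ligase, 1 h, 37 °C), PCR amplification and sequencing on an Illumina NextSeq500. Binding signal is the ratio of a hexamer's read frequency for a factor to its frequency for the tag-only sample.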

[2] = target: T2, ELK1 (Homo sapiens, UniProt P19419 1-428); conditions: protein: recombinant; tags: N-terminal GST; dsDNA, one strand shown
T2 sequence: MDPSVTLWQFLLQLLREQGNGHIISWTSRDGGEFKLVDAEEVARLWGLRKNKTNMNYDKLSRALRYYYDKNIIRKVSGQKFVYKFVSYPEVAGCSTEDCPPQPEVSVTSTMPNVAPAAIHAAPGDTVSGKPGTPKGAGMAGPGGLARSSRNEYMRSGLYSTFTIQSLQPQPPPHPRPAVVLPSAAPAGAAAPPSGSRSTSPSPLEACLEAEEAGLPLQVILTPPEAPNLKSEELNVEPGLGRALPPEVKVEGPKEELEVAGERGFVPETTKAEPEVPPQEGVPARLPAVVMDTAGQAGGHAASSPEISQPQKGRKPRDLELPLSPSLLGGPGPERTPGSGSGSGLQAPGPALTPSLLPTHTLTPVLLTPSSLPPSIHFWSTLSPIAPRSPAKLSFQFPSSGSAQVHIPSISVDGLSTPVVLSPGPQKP
Method in brief: as §1

[3] = target: T3, GABPA (Homo sapiens, UniProt Q06546 1-454); conditions: protein: recombinant; tags: N-terminal GST; dsDNA, one strand shown
T3 sequence: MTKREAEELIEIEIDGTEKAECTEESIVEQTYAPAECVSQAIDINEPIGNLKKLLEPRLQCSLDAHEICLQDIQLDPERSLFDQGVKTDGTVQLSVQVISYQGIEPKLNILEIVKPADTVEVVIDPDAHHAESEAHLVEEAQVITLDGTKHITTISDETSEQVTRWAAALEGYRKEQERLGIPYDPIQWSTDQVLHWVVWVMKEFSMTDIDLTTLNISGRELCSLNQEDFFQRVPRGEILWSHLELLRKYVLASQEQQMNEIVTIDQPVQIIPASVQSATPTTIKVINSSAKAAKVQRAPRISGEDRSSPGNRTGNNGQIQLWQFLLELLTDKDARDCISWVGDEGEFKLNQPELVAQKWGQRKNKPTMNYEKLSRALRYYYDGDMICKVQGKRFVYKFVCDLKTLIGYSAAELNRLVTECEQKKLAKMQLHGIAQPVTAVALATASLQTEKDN
Method in brief: as §1

[4] = target: T4, ERG (Homo sapiens, UniProt P11308 1-479); conditions: protein: recombinant; tags: N-terminal GST; dsDNA, one strand shown
T4 sequence: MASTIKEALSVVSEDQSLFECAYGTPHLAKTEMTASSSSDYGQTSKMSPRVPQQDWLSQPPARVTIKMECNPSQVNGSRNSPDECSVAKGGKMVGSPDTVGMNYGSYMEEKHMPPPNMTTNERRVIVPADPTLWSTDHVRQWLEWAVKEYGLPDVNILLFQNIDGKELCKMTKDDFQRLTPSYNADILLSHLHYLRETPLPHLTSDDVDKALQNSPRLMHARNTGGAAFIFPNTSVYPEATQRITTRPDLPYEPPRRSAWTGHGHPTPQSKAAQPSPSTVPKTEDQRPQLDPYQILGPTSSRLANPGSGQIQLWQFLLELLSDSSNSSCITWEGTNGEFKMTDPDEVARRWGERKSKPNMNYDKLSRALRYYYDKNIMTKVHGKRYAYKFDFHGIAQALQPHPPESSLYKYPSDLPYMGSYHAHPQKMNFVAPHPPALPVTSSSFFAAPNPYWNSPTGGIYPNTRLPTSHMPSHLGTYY
Method in brief: as §1

[5] = target: ELF1 (Homo sapiens, UniProt P32519 1-619); conditions: protein: recombinant; tags: N-terminal GST; dsDNA, one strand shown
Method in brief: as §1

[6] = target: T5, EHF (Homo sapiens, UniProt Q9NZC4 1-300); conditions: protein: recombinant; tags: N-terminal GST; dsDNA, one strand shown
T5 sequence: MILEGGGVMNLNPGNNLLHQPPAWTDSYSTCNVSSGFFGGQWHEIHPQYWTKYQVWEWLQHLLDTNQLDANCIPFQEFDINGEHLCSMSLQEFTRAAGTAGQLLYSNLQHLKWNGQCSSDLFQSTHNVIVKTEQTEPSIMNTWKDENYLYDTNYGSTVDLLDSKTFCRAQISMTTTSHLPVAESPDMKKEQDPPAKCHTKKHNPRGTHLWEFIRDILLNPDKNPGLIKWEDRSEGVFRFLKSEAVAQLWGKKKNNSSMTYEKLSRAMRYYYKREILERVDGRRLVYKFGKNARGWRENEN
Method in brief: as §1

[7] = target: SPI1 (Homo sapiens, UniProt P17947 1-270); conditions: protein: recombinant; tags: N-terminal GST; dsDNA, one strand shown
Method in brief: as §1

[8] = target: SPIB (Homo sapiens, UniProt Q01892 1-262); conditions: protein: recombinant; tags: N-terminal GST; dsDNA, one strand shown
Method in brief: as §1

[9] = target: T6, ELK3 (Homo sapiens, UniProt P41970 1-407); conditions: protein: recombinant; tags: N-terminal GST; dsDNA, one strand shown
T6 sequence: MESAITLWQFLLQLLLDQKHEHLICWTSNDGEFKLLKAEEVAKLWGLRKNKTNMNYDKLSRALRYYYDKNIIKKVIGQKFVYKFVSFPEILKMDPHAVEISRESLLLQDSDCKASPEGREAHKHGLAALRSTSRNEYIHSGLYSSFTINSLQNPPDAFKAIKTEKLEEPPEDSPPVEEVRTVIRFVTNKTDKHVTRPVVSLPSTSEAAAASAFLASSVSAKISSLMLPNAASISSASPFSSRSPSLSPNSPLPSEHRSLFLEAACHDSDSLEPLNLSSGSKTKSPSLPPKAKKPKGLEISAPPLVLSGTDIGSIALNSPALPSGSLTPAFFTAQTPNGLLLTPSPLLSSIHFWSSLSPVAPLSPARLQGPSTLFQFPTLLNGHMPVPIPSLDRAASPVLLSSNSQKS
Method in brief: as §1

[10] = target: T7, FEV (Homo sapiens, UniProt Q99581 1-238); conditions: protein: recombinant; tags: N-terminal GST; dsDNA, one strand shown
T7 sequence: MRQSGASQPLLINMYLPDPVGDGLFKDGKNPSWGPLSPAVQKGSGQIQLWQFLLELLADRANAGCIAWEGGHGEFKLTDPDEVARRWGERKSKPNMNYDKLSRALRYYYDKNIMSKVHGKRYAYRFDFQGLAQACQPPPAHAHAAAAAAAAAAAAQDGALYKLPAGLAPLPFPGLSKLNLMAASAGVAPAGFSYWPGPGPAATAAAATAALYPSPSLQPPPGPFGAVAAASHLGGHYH
Method in brief: as §1

[11] = target: ETV5 (Homo sapiens, UniProt P41161 1-510); conditions: protein: recombinant; tags: N-terminal GST; dsDNA, one strand shown
Method in brief: as §1

[12] = target: HSF1 (Homo sapiens, UniProt Q00613 1-529); conditions: protein: recombinant; tags: N-terminal GST; chain copies: 3; dsDNA, one strand shown
Method in brief: as §1

[13] = target: T8, SPIC (Homo sapiens, UniProt Q8N5J4 1-248); conditions: protein: recombinant; tags: N-terminal GST; dsDNA, one strand shown
T8 sequence: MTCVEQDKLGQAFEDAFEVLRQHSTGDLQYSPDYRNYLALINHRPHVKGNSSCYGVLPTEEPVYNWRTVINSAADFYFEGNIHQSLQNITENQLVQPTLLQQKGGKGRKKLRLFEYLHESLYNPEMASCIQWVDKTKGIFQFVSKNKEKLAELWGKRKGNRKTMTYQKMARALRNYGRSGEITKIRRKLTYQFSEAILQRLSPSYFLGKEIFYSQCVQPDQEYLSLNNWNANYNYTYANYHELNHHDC
Method in brief: as §1

[14] = target: ELF4 (Homo sapiens, UniProt Q99607 1-663); conditions: protein: recombinant; tags: N-terminal GST; dsDNA, one strand shown
Method in brief: as §1

[15] = target: T9, ELK4 (Homo sapiens, UniProt P28324-2 1-405); conditions: protein: recombinant; tags: N-terminal GST; dsDNA, one strand shown
T9 sequence: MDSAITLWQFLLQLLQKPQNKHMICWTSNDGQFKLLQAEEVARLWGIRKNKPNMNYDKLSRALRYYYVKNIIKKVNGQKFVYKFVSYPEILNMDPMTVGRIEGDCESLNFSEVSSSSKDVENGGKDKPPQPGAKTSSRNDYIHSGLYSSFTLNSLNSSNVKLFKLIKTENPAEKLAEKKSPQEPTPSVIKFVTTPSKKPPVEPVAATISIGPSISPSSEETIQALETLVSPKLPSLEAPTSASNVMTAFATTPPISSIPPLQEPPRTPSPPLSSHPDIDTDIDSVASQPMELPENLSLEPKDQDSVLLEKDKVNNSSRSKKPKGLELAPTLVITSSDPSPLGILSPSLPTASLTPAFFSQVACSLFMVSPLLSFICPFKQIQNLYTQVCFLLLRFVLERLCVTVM
Method in brief: as §1

[16] = target: T10, ETV2 (Homo sapiens, UniProt O00321 1-342); conditions: protein: recombinant; tags: N-terminal GST; dsDNA, one strand shown
T10 sequence: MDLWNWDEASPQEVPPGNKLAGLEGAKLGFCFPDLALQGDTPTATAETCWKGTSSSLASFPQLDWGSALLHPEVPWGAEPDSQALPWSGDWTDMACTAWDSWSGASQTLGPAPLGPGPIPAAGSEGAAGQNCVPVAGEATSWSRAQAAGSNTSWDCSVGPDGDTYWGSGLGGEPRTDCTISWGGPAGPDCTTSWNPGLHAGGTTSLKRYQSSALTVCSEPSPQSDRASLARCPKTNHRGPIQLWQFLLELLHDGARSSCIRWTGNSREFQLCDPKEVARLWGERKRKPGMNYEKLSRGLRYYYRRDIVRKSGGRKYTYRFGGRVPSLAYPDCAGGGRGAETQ
Method in brief: as §1

[17] = target: T11, ELF3 (Homo sapiens, UniProt P78545 1-371); conditions: protein: recombinant; tags: N-terminal GST; dsDNA, one strand shown
T11 sequence: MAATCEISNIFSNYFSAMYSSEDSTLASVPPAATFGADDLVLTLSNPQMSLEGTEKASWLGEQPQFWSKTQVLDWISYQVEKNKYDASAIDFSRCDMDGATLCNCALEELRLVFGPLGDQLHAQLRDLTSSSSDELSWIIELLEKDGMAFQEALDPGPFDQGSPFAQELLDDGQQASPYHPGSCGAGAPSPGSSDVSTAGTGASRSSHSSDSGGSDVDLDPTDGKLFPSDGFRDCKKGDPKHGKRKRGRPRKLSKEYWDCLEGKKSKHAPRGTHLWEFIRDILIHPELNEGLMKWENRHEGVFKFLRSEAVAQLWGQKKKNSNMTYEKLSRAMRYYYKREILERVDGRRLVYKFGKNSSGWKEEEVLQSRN
Method in brief: as §1

[18] = target: CRX (Homo sapiens, UniProt O43186 1-299); conditions: protein: recombinant; tags: N-terminal GST; dsDNA, one strand shown
Method in brief: as §1

[19] = target: ETV1 (Homo sapiens, UniProt P50549 1-477); conditions: protein: recombinant; tags: N-terminal GST; dsDNA, one strand shown
Method in brief: as §1

Sequence of ETV5 (P41161 whole entry): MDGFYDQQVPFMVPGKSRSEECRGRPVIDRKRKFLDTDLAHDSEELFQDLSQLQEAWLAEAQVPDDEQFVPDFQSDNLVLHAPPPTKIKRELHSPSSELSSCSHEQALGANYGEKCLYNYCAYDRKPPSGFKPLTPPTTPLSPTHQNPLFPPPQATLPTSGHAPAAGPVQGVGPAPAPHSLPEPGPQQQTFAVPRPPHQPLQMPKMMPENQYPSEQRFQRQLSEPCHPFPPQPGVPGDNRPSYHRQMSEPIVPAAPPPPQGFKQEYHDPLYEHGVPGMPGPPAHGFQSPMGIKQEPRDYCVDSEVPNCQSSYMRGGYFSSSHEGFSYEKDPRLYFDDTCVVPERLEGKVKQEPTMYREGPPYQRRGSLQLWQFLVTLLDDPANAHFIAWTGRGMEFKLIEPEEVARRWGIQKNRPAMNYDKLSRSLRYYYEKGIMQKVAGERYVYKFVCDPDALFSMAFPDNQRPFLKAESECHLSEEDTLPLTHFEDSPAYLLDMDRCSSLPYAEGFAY
Sequence of HSF1 (Q00613 whole entry): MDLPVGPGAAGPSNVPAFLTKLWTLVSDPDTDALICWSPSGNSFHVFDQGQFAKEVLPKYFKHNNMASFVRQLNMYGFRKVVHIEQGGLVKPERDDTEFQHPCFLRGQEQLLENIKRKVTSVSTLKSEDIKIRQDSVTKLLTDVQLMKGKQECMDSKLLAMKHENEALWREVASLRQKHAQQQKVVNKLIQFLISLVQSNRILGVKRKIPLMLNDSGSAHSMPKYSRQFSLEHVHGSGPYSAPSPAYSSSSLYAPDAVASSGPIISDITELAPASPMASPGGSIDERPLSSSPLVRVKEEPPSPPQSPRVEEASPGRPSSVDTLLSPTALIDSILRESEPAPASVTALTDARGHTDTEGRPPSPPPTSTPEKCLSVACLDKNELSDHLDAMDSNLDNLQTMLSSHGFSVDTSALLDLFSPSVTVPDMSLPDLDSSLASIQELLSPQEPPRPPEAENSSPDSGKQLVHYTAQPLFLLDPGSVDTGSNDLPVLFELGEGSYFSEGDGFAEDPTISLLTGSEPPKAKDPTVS
Sequence of ELF1 (P32519 whole entry): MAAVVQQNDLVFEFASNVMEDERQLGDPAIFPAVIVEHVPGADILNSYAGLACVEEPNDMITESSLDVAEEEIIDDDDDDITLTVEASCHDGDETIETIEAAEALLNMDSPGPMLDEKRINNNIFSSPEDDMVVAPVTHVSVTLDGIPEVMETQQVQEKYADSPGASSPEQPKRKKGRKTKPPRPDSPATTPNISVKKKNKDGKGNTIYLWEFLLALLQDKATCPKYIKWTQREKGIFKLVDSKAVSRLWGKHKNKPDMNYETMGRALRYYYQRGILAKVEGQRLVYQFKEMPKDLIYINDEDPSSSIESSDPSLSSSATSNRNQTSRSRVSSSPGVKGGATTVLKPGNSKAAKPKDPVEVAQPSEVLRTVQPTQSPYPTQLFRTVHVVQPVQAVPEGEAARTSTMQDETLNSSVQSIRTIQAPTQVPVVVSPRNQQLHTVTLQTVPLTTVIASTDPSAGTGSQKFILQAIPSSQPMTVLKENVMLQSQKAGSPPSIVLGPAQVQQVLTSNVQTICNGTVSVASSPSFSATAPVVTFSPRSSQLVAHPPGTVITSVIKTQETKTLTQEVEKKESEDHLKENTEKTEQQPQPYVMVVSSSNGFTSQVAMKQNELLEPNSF
Sequence of CRX (O43186 whole entry): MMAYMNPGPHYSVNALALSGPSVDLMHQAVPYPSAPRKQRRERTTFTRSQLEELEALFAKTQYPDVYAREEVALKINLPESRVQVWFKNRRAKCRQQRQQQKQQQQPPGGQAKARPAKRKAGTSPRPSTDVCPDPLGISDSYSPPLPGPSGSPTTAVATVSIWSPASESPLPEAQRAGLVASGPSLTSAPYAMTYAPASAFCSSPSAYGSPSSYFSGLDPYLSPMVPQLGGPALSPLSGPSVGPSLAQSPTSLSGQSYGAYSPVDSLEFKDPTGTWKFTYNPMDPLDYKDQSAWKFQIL
Sequence of ETV1 (P50549 whole entry): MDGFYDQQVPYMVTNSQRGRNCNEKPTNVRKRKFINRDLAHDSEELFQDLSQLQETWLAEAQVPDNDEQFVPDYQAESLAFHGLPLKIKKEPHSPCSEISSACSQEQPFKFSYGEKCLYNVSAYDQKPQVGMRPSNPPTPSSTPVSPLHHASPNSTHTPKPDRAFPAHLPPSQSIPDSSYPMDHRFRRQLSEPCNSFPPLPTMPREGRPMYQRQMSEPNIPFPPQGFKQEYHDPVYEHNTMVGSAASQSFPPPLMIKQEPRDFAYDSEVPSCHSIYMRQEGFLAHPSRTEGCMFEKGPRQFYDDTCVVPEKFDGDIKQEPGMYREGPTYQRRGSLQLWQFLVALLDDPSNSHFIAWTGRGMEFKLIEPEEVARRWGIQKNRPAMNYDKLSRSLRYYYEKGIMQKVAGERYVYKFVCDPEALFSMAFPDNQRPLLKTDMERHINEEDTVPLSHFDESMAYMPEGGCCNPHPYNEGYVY
Sequence of ELF4 (Q99607 whole entry): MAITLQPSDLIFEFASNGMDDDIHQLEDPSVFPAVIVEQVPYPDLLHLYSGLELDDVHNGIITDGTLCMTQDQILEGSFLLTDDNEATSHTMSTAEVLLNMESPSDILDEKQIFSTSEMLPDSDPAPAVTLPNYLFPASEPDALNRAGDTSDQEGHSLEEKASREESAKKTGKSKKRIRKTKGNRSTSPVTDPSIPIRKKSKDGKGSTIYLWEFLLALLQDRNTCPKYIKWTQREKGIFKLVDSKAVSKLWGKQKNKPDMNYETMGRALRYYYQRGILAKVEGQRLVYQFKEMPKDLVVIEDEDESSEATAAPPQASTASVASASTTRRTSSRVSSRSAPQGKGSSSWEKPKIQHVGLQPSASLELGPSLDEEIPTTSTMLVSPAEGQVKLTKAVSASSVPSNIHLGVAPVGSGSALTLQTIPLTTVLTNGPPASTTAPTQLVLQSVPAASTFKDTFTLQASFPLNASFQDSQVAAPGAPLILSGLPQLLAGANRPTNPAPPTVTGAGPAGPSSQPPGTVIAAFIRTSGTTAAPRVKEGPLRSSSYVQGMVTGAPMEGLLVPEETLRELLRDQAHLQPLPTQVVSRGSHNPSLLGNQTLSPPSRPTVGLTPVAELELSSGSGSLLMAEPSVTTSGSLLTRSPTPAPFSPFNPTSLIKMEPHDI
Sequence of SPIB (Q01892 whole entry): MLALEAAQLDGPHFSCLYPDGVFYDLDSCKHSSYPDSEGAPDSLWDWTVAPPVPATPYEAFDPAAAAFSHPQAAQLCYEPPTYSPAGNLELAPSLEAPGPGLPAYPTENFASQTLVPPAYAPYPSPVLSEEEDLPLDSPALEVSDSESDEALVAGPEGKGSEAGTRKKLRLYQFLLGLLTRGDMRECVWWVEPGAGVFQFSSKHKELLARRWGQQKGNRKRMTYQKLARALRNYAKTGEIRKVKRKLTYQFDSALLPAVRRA

## AAAGCA
[1]
  binding signal: 1.01 fold enrichment (6-mer frequency, TF over GST control)
[2]
  binding signal: 1.04 fold enrichment (6-mer frequency, TF over GST control)
[3]
  binding signal: 1.15 fold enrichment (6-mer frequency, TF over GST control)
[4]
  binding signal: 1.09 fold enrichment (6-mer frequency, TF over GST control)
[5]
  binding signal: 1.04 fold enrichment (6-mer frequency, TF over GST control)
[6]
  binding signal: 1.02 fold enrichment (6-mer frequency, TF over GST control)
[7]
  binding signal: 1.1 fold enrichment (6-mer frequency, TF over GST control)
[8]
  binding signal: 1.08 fold enrichment (6-mer frequency, TF over GST control)
[9]
  binding signal: 1.05 fold enrichment (6-mer frequency, TF over GST control)
[10]
  binding signal: 1.07 fold enrichment (6-mer frequency, TF over GST control)
[11]
  binding signal: 1.06 fold enrichment (6-mer frequency, TF over GST control)
[12]
  binding signal: 1.04 fold enrichment (6-mer frequency, TF over GST control)
[13]
  binding signal: 1.01 fold enrichment (6-mer frequency, TF over GST control)
[14]
  binding signal: 1.09 fold enrichment (6-mer frequency, TF over GST control)
[15]
  binding signal: 1.14 fold enrichment (6-mer frequency, TF over GST control)
[16]
  binding signal: 1.11 fold enrichment (6-mer frequency, TF over GST control)
[17]
  binding signal: 1.02 fold enrichment (6-mer frequency, TF over GST control)
[18]
  binding signal: 1.06 fold enrichment (6-mer frequency, TF over GST control)
[19]
  binding signal: 1.06 fold enrichment (6-mer frequency, TF over GST control)

Source: PMC7862700, “An all-to-all approach to the identification of sequence-specific readers for epigenetic DNA modifications on cytosine”
